Laboratory results as given in PubChem BioAssay.
Calls of active or inactive are those of the source.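 The calls were made as follows: active = growth inhibition above 50% at the single 2 µM test dose, taken to imply half-maximal potency below 2 µM; inactive = the rest.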

experiment: antimalarial activity against Dd2 strain (AID 2302);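 also: 0% = DMSO untreated growth and 100% = chloroquine plus artemisinin killed control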; settings: P. falciparum Dd2 in RBCs, LDH growth readout, 72 h; at 2 µM; hits give high values

Growth inhibition, active:
COc1ccc(Nc2nccc(N3CCC(NC(=O)Nc4ccc5c(c4)OCO5)C3)n2)cc1 (stereo not given) 57%, CNC(=O)c1cnc(Nc2ccc(N3CCN(C)CC3)cc2)nc1Nc1cccc(OC)c1 101%, CC(C)n1ncc2c(C(=O)N3CCCC4CCCCC43)cc(C3CC3)nc21 (stereo not given) 92%, O=C(Nc1cc(C(F)(F)F)cc(C(F)(F)F)c1)c1cc(C(F)(F)F)cc(C(F)(F)F)c1 86%, CC(C)c1sc(N2CCN(C)CC2)nc1C(=O)Nc1ccc(F)cc1C(F)(F)F 99%, O=C(NCCc1ccccc1)[C@H](Cc1ccccc1)Nc1ccnc(NCC2CCCCC2)n1 53%, C=CCc1cc(OC)ccc1OCCCOc1c(C)nc(N)nc1N 97%, COc1cc(Nc2nccc(N3CCC(NC(=O)c4cccc(C#N)c4)C3)n2)cc(OC)c1OC (stereo not given) 76%, COc1cccc(N(CCCN2C(=O)c3cccc4cccc(c34)C2=O)C(=O)c2ccccc2C)c1 70%, Cc1cccc2[nH]c(-c3ccc(-c4cccc(CN5CCC(CO)CC5)c4)s3)nc12 61%, COc1cc2nc(Nc3ccc(C)cc3)nc(Nc3ccc(C)cc3)c2cc1OC 100%

Growth inhibition, inactive:
CN(C)CCOc1cc(O)c2c(c1)OC(C)(C)C=C2c1cccs1 10%, O=C(NCCCCN1CCN(c2cccc(Cl)c2Cl)CC1)c1ccc2c(c1)CCN(C1CCC1)CC2 31%, Cc1ccc(NC(=O)c2ccc3ncccc3c2)cc1OC1CCN(Cc2ccsc2)CC1 29%, Nc1nc(N)c2c(Oc3cccnc3)cccc2n1 -1%
